Compound activity: PubChem BioAssay, several laboratories
IL1B NFkB inh – blocks IL-1B driven NFkB nuclear translocation in HUVEC cells; HUVEC IL-1B NFkB p65 nuclear translocation imaging; inhibition, % at 2 µM; 94,000 tested, 0.43% active;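 active means inhibition above about 30% together with a positive call from visual inspection of the well image, limit read from the data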;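 further: nuclear over cytoplasmic p65 intensity ratio measured by imaging; 0% = IL-1B stimulated DMSO wells and 100% = unstimulated DMSO wells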
PLK1 kinase inh – inhibitors of human PLK1 kinase. recombinant PLK1 kinase, TR-FRET peptide phosphorylation. P53350. AID 619. 97,000 tested, 0.53% active. inhibition, % at 10 µM;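 active means inhibition of 50% or more in the single-concentration screen; inactive means inhibition below 50%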;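 further: 0% = DMSO max control and 100% = H-89 dihydrochloride min control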
Target sequence (P53350 whole entry, looked up): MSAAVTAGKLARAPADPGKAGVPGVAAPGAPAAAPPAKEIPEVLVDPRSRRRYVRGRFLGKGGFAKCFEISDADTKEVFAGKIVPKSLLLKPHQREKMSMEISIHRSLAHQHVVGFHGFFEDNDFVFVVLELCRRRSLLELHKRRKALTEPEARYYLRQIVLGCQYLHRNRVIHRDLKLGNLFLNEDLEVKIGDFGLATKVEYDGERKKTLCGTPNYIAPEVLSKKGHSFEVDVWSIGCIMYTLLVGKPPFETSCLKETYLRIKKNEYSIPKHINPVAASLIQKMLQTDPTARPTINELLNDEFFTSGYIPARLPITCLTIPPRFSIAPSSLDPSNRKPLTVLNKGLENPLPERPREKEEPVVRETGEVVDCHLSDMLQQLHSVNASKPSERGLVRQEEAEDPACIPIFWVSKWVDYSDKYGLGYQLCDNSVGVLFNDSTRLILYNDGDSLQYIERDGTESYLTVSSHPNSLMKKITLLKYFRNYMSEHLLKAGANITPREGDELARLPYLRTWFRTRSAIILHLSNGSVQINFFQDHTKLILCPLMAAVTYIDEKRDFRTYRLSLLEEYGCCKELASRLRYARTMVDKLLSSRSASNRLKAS
Plk1 PBD FP – inhibitors of human Plk1 polo box domain binding; P53350; Plk1 PBD phosphopeptide binding, fluorescence polarization; inhibition, %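 (tested at about 20 µM)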; 97,000 tested, 0.13% active; AID 693; in the data active means inhibition above about 34%, passing the limit was not always enough
PTK2B oligo ant – blocks oligomerization of human Pyk2 in cells. Q293 cells, Pyk2 FERM NanoBiT luminescence; stronger effect = lower value. z-score (the deposit names both 25 µM and 10 µM). 99,000 tested, 0.83% active. AID 1347419;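 active means Z-score of -3 or lower, scaled per plate to the spread of control and sample wells; inactive means z-score above -3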;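 further: negative z-score means lost luminescence so less FERM oligomerization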
IL1B cytotox – HUVEC cytotoxicity counter-screen, IL-1B stimulated; HUVEC cell count loss, Hoechst imaging; cell count reduction, % at 2 µM; 94,000 tested, 0.41% active; AID 845;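 active means cell count reduction more than 3 SD above the screen-wide mean, cut at about 70% in these data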;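 further: normalized per plate to untreated control cells as the no-loss baseline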
NFkB transloc pot – enhances IL-1B driven NFkB nuclear translocation. activation, % at 2 µM. HUVEC IL-1B NFkB p65 nuclear translocation imaging. 94,000 tested, 0.3% active. AID 819;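 active means activation above 40%, about the mean plus 3 SD, also judged a hit on visual image review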;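 further: percent activation is computed from the nuclear over cytoplasmic p65 intensity ratio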
* = called active by the depositor. This is a sample that favours compounds with a hit; in the whole collection about 2.2% have one here.

What do the screens show for `Cc1cc(C)c2c(=O)[nH]c(SCC(=O)NCc3ccccc3)nc2n1`?
IL1B NFkB inh: 45.8*; PLK1 kinase inh: 49.6; Plk1 PBD FP: 0.5; PTK2B oligo ant: -0.57; IL1B cytotox: -8.8; NFkB transloc pot: -45.8

Results for Cc1nc([N+](=O)[O-])c(Sc2nc3ccccc3n2C)n1Cc1ccccc1 ?
PTK2B oligo ant: -0.43

Results for CCc1cc2c(=O)n(-c3ccc(C)cc3)cnc2s1 ?
IL1B NFkB inh: 12.4; PLK1 kinase inh: -10.9; Plk1 PBD FP: 4.7; PTK2B oligo ant: -0.54; IL1B cytotox: 23.7; NFkB transloc pot: -12.4

What do the screens show for `COc1ccc2c(c1)C(=NN)c1cc(OC)ccc1-2`?
IL1B NFkB inh: -23.9; PLK1 kinase inh: -3.3; Plk1 PBD FP: 0.3; PTK2B oligo ant: 0.76; IL1B cytotox: -19.4; NFkB transloc pot: 23.9

Results for CCCNCc1cc(OC)c(OCCC)cc1Cl ?
IL1B NFkB inh: -12.2; PLK1 kinase inh: -8.1; Plk1 PBD FP: 7.6; PTK2B oligo ant: 0.23; IL1B cytotox: -50.7; NFkB transloc pot: 12.2

Results for Cn1c(CC(=O)Nc2ccc(Cl)c(Cl)c2)nnc1SCC(=O)Nc1nccs1 ?
IL1B NFkB inh: -4.4; PLK1 kinase inh: -4.7; Plk1 PBD FP: -7.3; PTK2B oligo ant: 0.91; IL1B cytotox: 26.4; NFkB transloc pot: 4.4

How did O=C(C1CC(c2ccccc2O)=NO1)N1CCCCC1 (configuration not stated) do in these assays?
IL1B NFkB inh: -29.3; PLK1 kinase inh: -24.7; Plk1 PBD FP: 5.0; PTK2B oligo ant: -0.05; IL1B cytotox: -70.2; NFkB transloc pot: 29.3

What do the screens show for `Clc1ccc(Nc2ccc(-n3ccnc3)nn2)cc1Cl`?
IL1B NFkB inh: 2.4; PLK1 kinase inh: 6.8; Plk1 PBD FP: 4.2; PTK2B oligo ant: -0.08; IL1B cytotox: -25.6; NFkB transloc pot: -2.4

Results for CCN(CC)c1cc(CS(=O)c2ccccc2)nc(-c2ccccc2)n1 (configuration not stated) ?
PLK1 kinase inh: 2.1; Plk1 PBD FP: -5.0; PTK2B oligo ant: -0.85

What do the screens show for `C=CCc1cc(Cl)ccc1OCCN(C)C`?
IL1B NFkB inh: -2.8; PLK1 kinase inh: -4.8; Plk1 PBD FP: 0.0; PTK2B oligo ant: 0.39; IL1B cytotox: 84.8*; NFkB transloc pot: 2.8

How did Cc1sc2nc(SCC(=O)NCc3cccs3)[nH]c(=O)c2c1C do in these assays?
IL1B NFkB inh: -4.5; PLK1 kinase inh: 51.6*; Plk1 PBD FP: 25.1; PTK2B oligo ant: 0.9; IL1B cytotox: -14.0; NFkB transloc pot: 4.5

What do the screens show for `O=C(CSc1nnc(-c2c[nH]c3ccccc23)o1)N(Cc1ccccc1)c1ccc(F)cc1`?
IL1B NFkB inh: -7.2; PLK1 kinase inh: -13.3; Plk1 PBD FP: -31.7; PTK2B oligo ant: -3.32*; IL1B cytotox: 4.6; NFkB transloc pot: 7.2

How did CCN(CC)C(=O)COc1cc(C)cc2oc(=O)cc(-c3ccccc3)c12 do in these assays?
IL1B NFkB inh: 33.0*; PLK1 kinase inh: -12.1; Plk1 PBD FP: 8.2; PTK2B oligo ant: -1.28; IL1B cytotox: 4.7; NFkB transloc pot: -33.0

How did CC(=O)Oc1ccc(C(=O)Nc2cccc(C(=O)c3ccc(C)c(C)c3)c2)cc1 do in these assays?
PLK1 kinase inh: -11.1

What do the screens show for `COc1ccc2nc(SCC(=O)N3CCN(c4ccccc4F)CC3)c(C#N)cc2c1`?
IL1B NFkB inh: 45.6*; PLK1 kinase inh: -11.0; Plk1 PBD FP: 5.6; IL1B cytotox: 1.3; NFkB transloc pot: -45.6

How did COc1ccc(CCN2C(=O)c3[nH]nc(-c4ccccc4O)c3C2c2cccc(Cl)c2)cc1 (configuration not stated) do in these assays?
IL1B NFkB inh: 1.2; PLK1 kinase inh: -10.5; Plk1 PBD FP: -15.7; PTK2B oligo ant: -3.47*; IL1B cytotox: 7.3; NFkB transloc pot: -1.2

Results for CC(=O)Nc1ccc(NC(=O)C(Cc2ccccc2)NC(=O)C2CCCCC2)cc1 (configuration not stated) ?
PTK2B oligo ant: 1.01

Results for COc1cccc(-c2nn(C)c3sc(C(=O)N4CCN(c5ccccn5)CC4)cc23)c1 ?
PTK2B oligo ant: -3.91*

Results for CCOC(=O)N1CCC(Nc2c(NCCCN(C)Cc3ccccc3)c(=O)c2=O)CC1 ?
IL1B NFkB inh: -41.9; PLK1 kinase inh: 4.1; Plk1 PBD FP: 5.2; IL1B cytotox: -7.0; NFkB transloc pot: 41.9*

Results for COC(=O)c1ccccc1NC(=O)Cn1c(-c2nonc2N)nc2ccccc21 ?
IL1B NFkB inh: 27.4; PLK1 kinase inh: -12.3; Plk1 PBD FP: 11.0; PTK2B oligo ant: 0.12; IL1B cytotox: 35.4; NFkB transloc pot: -27.4

Results for Cc1cc(C)c(C#N)c(SCC2COc3ccccc3O2)n1 (configuration not stated) ?
IL1B NFkB inh: -5.3; PLK1 kinase inh: -5.9; Plk1 PBD FP: 0.7; PTK2B oligo ant: -3.27*; IL1B cytotox: 18.8; NFkB transloc pot: 5.3

Results for COc1ccc(N2CCN(C(CNC(=O)c3ccco3)c3cccnc3)CC2)cc1 (configuration not stated) ?
IL1B NFkB inh: -40.4; PLK1 kinase inh: -3.2; Plk1 PBD FP: 13.8; PTK2B oligo ant: -1.88; IL1B cytotox: -12.4; NFkB transloc pot: 40.4*

Results for CCN(CC)S(=O)(=O)c1ccc(NC(=O)C(OC)c2ccccc2)cc1 (configuration not stated) ?
IL1B NFkB inh: 97.7*; PLK1 kinase inh: -1.4; Plk1 PBD FP: 1.6; PTK2B oligo ant: 0.55; IL1B cytotox: 89.5*; NFkB transloc pot: -97.7

What do the screens show for `N#Cc1c(C(F)(F)F)cc(-c2ccccc2)nc1SCC(=O)Nc1sc2c(c1C#N)CCC2`?
IL1B NFkB inh: -5.5; PLK1 kinase inh: -13.6; Plk1 PBD FP: 17.8; PTK2B oligo ant: 0.52; IL1B cytotox: -20.9; NFkB transloc pot: 5.5

How did CCOC(=O)C1=C(N)Oc2cc(C)oc(=O)c2C1c1cccnc1 (configuration not stated) do in these assays?
IL1B NFkB inh: -1.9; PLK1 kinase inh: -0.1; Plk1 PBD FP: -7.5; PTK2B oligo ant: 0.93; IL1B cytotox: 4.9; NFkB transloc pot: 1.9

Results for CCOC(=O)c1c(C)n(CC(O)c2ccccc2)c2ccc(O)cc12 (configuration not stated) ?
IL1B NFkB inh: 0.2; PLK1 kinase inh: -6.9; Plk1 PBD FP: -14.4; PTK2B oligo ant: -3.05*; IL1B cytotox: 0.0; NFkB transloc pot: -0.2

Results for c1ccc(Cc2cc(-c3ccccc3)on2)cc1 ?
IL1B NFkB inh: -2.7; PLK1 kinase inh: -10.0; Plk1 PBD FP: -4.9; PTK2B oligo ant: -1.36; IL1B cytotox: -5.1; NFkB transloc pot: 2.7

What do the screens show for `CCCCCCCC(=O)NN=C1CCN(Cc2ccccc2)CC1`?
PTK2B oligo ant: 0.1

What do the screens show for `CC(=O)OC1COC(N2CCc3cc(Br)c([N+](=O)[O-])cc32)C(OC(C)=O)C1OC(C)=O` (configuration not stated)?
IL1B NFkB inh: -23.6; PLK1 kinase inh: -9.3; Plk1 PBD FP: -19.0; PTK2B oligo ant: 0.55; IL1B cytotox: -13.6; NFkB transloc pot: 23.6

How did Cc1noc(C)c1C(=O)Nc1nnc(-c2ccccc2)s1 do in these assays?
IL1B NFkB inh: 12.5; PLK1 kinase inh: -14.2; Plk1 PBD FP: 20.9; PTK2B oligo ant: -1.11; IL1B cytotox: 26.7; NFkB transloc pot: -12.5
